Data on 36 compounds can be found in PubChem BioAssay (NCATS).

Experiment [1] can be described thus: qHTS of pediatric cancer cell lines to identify multiple opportunities for drug repurposing: Primary screen for BT-12 cells (AID 1347101). Further: nearly all actives have a fitted effect of over 25% in size. Further: potency means the concentration at half of the fitted maximal effect. In a few lines: (§1)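 Cells (500-1,000/well) rested 5 h, then received compounds for 48 h; metabolically active cells were measured by CellTiter-Glo luminescence. Final concentrations spanned up to 46 µM (MIPE, 11-point) or 0.59 nM-46 µM (NPC, 8-point) in primary screens, 11-point in follow-ups.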
(In general: In qHTS, concentration-response curves come from the screen itself.)

Experiment [2] in a line: qHTS of pediatric cancer cell lines to identify multiple opportunities for drug repurposing: Primary screen for Rh18 cells (AID 1347102). Further: nearly all actives have a fitted effect of over 65% in size. Further: potency means the concentration at half of the fitted maximal effect. In a few lines:
(§2)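 Viability after 48 h compound treatment at 37C, 500-1,000 cells/well, read as ATP luminescence with CellTiter-Glo. Primary screens used 11-point (MIPE, 0.78 nM-46 µM) or 8-point (NPC, 0.59 nM-46 µM) final concentrations; follow-up screens used 11-point dilutions.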

Experiment [3] is described as follows: qHTS of pediatric cancer cell lines to identify multiple opportunities for drug repurposing: Primary screen for OHS-50 cells (AID 1347103). Further: nearly all actives have a fitted effect of over 40% in size. Further: potency means the concentration at half of the fitted maximal effect. In a few lines: as §1
Experiment [4] in a line: qHTS of pediatric cancer cell lines to identify multiple opportunities for drug repurposing: Primary screen for RD cells (AID 1347104). Further: nearly all actives have a fitted effect of over 55% in size. Further: potency means the concentration at half of the fitted maximal effect. In short, it runs like this:
(§3)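 Readout: CellTiter-Glo luminescence, 48 h treatment. Controls DMSO (neutral) and bortezomib 2.3 µM final (positive). Potency and efficacy taken from primary-screen concentration-response curves.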

A short description of experiment [5]: qHTS of pediatric cancer cell lines to identify multiple opportunities for drug repurposing: Primary screen for MG 63 (6-TG R) cells (AID 1347105). Further: nearly all actives have a fitted effect of over 50% in size. Further: potency means the concentration at half of the fitted maximal effect. In a few lines:
as §3

Experiment [6] is described as follows: qHTS of pediatric cancer cell lines to identify multiple opportunities for drug repurposing: Primary screen for Rh30 cells (AID 1347107). Further: series mostly up to about 46 µM; nearly all actives have a fitted effect of over 75% in size. In a few lines: as §2
Experiment [7] in a line: qHTS of pediatric cancer cell lines to identify multiple opportunities for drug repurposing: Primary screen for Rh41 cells (AID 1347108). Further: nearly all actives have a fitted effect of over 70% in size. Further: potency means the concentration at half of the fitted maximal effect. In short, it runs like this: as §3
The nature of experiment [8]: qHTS of pediatric cancer cell lines to identify multiple opportunities for drug repurposing: Primary screen for LAN-5 cells (AID 1347100). Further: potency means the concentration at half of the fitted maximal effect. In short, it runs like this: as §2
Experiment [9] is described as follows: qHTS of pediatric cancer cell lines to identify multiple opportunities for drug repurposing: Primary screen for control Hh wild type fibroblast cells (AID 1347106). Further: nearly all actives have a fitted effect of over 55% in size. Further: potency means the concentration at half of the fitted maximal effect. In a few lines:
as §2

Experiment [10] is described as follows: qHTS of pediatric cancer cell lines to identify multiple opportunities for drug repurposing: Confirmatory screen for NB1643 cells (AID 1347109). Further: nearly all actives have a fitted effect of over 45% in size. Further: potency means the concentration at half of the fitted maximal effect. In a few lines:
as §2

“And” between values parts separate entries of the source, which are not always exact repeats. Equal entries are not always repeated. Results filed as inconclusive are left out. The source made the active and inactive calls. The call rests on the fitted dose curve; in most records, active means well fitted curve in the direction sought with a large enough effect; inconclusive means small, poorly fitted or top-dose-only effect, or another doubt; inactive means no such curve, though single readings can be large; an effect the other way counts as inactive or inconclusive.

For the compound `NCCCCNCCCN`, the Potency result in [1], in experiment [2], in experiment [3], in [4], in [5] and in [6] was “inactive” throughout. Besides, the Potency in [7] was 23.5 µM (active).

In the case of `O=c1cc(N2CCOCC2)oc2c(-c3ccccc3)cccc12`, the Potency result in experiment [8] and in [9] was “inactive” throughout. In addition, the Potency in experiment [3] is 2.73 µM (active).

Consider `CN(C)c1ccc(O)c2c1C[C@H]1C[C@H]3[C@H](N(C)C)C(=O)C(C(N)=O)=C(O)[C@@]3(O)C(=O)C1=C2O`, for which the Potency result in experiment [2], in experiment [3], in experiment [4], in experiment [5], in [9] and in [6] was “inactive” each time. The Potency entry in [7] and in experiment [10] was “inactive” in each case.

Regarding `CN(c1nccc(=O)[nH]1)C1CCN(c2nc3ccccc3n2Cc2ccc(F)cc2)CC1`, the Potency entry in [1], in [2], in [4], in [5], in [9] and in [6] was “inactive” in each case. Also, the Potency entry in [7] was “inactive”.

For `OC(CN1CCN(c2cccc(Cl)c2)CC1)C(c1ccccc1)c1ccccc1` (stereo not drawn), the Potency result in experiment [2], in experiment [9], in experiment [6] and in experiment [7] was “inactive” each time. Moreover, the Potency in [3] is 24.3 µM (active).

In the case of `COc1cc(Nc2c(C#N)cnc3cc(OCCCN4CCN(C)CC4)c(OC)cc23)c(Cl)cc1Cl`, the Potency in [1] was 27.6 µM (active); in [3], 19.5 µM (active) and 2.17 µM (active); in [4], 15 µM (active) and 14.8 µM (active). The Potency entry in experiment [9] is “inactive”.

Regarding `COC1=C(OC)C(=O)C(CCCCCCCCCCO)=C(C)C1=O`, the Potency entry in experiment [5], in [9], in experiment [6] and in experiment [7] was “inactive” in each case.

As to `O=C1c2c(O)cc(O)cc2OC(c2ccc(O)c(O)c2)C1O` (stereo not drawn), the Potency entry in experiment [1], in [2], in [4], in experiment [5], in experiment [9] and in experiment [6] was “inactive” each time. Further, the Potency result in experiment [7] and in [10] was “inactive” throughout.

For `Nc1nc(Cl)nc2c1ncn2[C@H]1C[C@H](O)[C@@H](CO)O1`, the Potency in [8] is 418 nM (active); in experiment [3], 15.3 µM (active); in [5], 29.6 µM (active); in experiment [10], 2.08 µM (active). In addition, the Potency entry in experiment [2], in [9] and in [7] was “inactive” in each case.

Turning to `O=C1CCc2ccc(OCCCCN3CCN(c4cccc(Cl)c4Cl)CC3)cc2N1`, the Potency result in [2], in [4], in experiment [5], in experiment [9], in [6] and in experiment [7] was “inactive” throughout. Further, the Potency in [3] was 6.92 µM (active) and 24.3 µM (active).

Turning to `CCCOc1ccc2nc(NC(=O)OC)[nH]c2c1`, the Potency in experiment [1] was 123 nM (active) and 30.6 nM (active); in experiment [3] it was 61.7 nM (active) and 13.7 nM (active). In addition, the Potency result in experiment [2], in experiment [9] and in experiment [6] was “inactive” each time.

Take `Cc1nc(Nc2ncc(C(=O)Nc3c(C)cccc3Cl)s2)cc(N2CCN(CCO)CC2)n1`: the Potency entry in [8], in experiment [6] and in [7] was “inactive” each time. Further, the Potency in experiment [2] is 0.0335 µM (active); in [3], 24.3 µM (active) and 12.3 µM (active); in [5] it was 0.0084 µM (active).

For `CC(C)c1ccc2c(c1)c(SC(C)(C)C)c(CC(C)(C)C(=O)O)n2Cc1ccc(Cl)cc1`, the Potency entry in [9] is “inactive”.

Turning to `Clc1ccc(C(Cn2ccnc2)OCc2ccsc2Cl)c(Cl)c1` (stereo not drawn), the figures for the Potency in experiment [2], in [3] and in [10] were 37.6 µM (active), 24.3 µM (active) and 14.7 µM (active), respectively. The Potency result in experiment [5], in [9], in experiment [6] and in experiment [7] was “inactive” in each case.

As for `O=C1NC(=O)C(c2ccccc2[N+](=O)[O-])=C1Nc1ccc(O)c(Cl)c1`, the Potency result in experiment [1], in experiment [2], in [3], in experiment [4], in experiment [9] and in experiment [6] was “inactive” throughout. The Potency entry in [7] was “inactive”.

For the compound `CCCc1cc(=O)[nH]c(=S)[nH]1`, the Potency entry in [1], in [2], in experiment [3], in [4], in experiment [5] and in experiment [9] was “inactive” throughout. The Potency result in experiment [6] and in experiment [7] was “inactive” throughout.

For the compound `Oc1ccc(-c2nc(-c3ccc(F)cc3)c(-c3ccncc3)[nH]2)cc1`, the Potency result in experiment [1] and in experiment [9] was “inactive” throughout. Besides, the Potency in experiment [4] is 29.6 µM (active); in [7], 16.6 µM (active); in experiment [10] it was 0.928 µM (active).

On to `Clc1ccc(C(Cn2ccnc2)OCc2c(Cl)cccc2Cl)c(Cl)c1` (stereo not drawn), for which the Potency result in experiment [2], in [5], in experiment [9], in experiment [6] and in experiment [7] was “inactive” throughout. Further, the Potency in experiment [3] was 19.5 µM (active) and 24.3 µM (active).

Consider `O=C1c2ccccc2-c2n[nH]c3cccc1c23`, for which the Potency in [8] was 1660 nM (active); in experiment [3] it was 21.7 µM (active). For the same compound, the Potency result in experiment [5] and in experiment [9] was “inactive” throughout.

Turning to `CCc1nc(N)nc(N)c1-c1ccc(Cl)cc1`, the Potency in experiment [1] is 8.71 µM (active) and 10.9 µM (active); in experiment [4], 10.6 µM (active) and 18.7 µM (active). In addition, the Potency result in experiment [2], in experiment [9], in experiment [6] and in experiment [7] was “inactive” throughout.

On to `Cn1c(NCCN(CCO)CCCc2ccc([N+](=O)[O-])cc2)cc(=O)n(C)c1=O`, for which the Potency result in experiment [1], in experiment [2], in experiment [5], in experiment [9], in experiment [6] and in [7] was “inactive” each time.

With `CC(C)c1nc(CN(C)C(=O)N[C@H](C(=O)N[C@@H](Cc2ccccc2)C[C@H](O)[C@H](Cc2ccccc2)NC(=O)OCc2cncs2)C(C)C)cs1`, the Potency result in experiment [1], in experiment [4] and in experiment [9] was “inactive” each time.

In the case of `Cc1ccc(C(=O)c2cc(O)c(O)c([N+](=O)[O-])c2)cc1`, the Potency result in experiment [1], in experiment [2], in experiment [4], in [5], in experiment [9] and in [6] was “inactive” each time. The Potency entry in [7] is “inactive”.

With `CCN(CC)CCOc1ccc(Cc2ccccc2)cc1`, the Potency entry in [1], in [2], in experiment [5], in experiment [9], in experiment [6] and in experiment [7] was “inactive” each time.

As for `CC(C)Oc1ccc2c(=O)c(-c3ccccc3)coc2c1`, the Potency result in experiment [8], in [2], in experiment [4], in experiment [5], in [9] and in [6] was “inactive” throughout. The Potency result in experiment [7] is “inactive”.

In the case of `Clc1ccc(C(Cn2ccnc2)OCc2ccc(Sc3ccccc3)cc2)c(Cl)c1` (stereo not drawn), the Potency result in experiment [1], in experiment [2], in experiment [3], in experiment [5], in experiment [9] and in [6] was “inactive” throughout. In addition, the Potency result in experiment [7] is “inactive”.

For the compound `Cc1ccc(S(=O)(=O)NC(=O)NN2CC3CCCC3C2)cc1` (stereo not drawn), the Potency entry in [1], in [2], in [5], in [9], in experiment [6] and in [7] was “inactive” throughout.

For the compound `c1cnc2cc3c(cc2n1)C1CNCC3C1`, the Potency entry in experiment [1], in experiment [2], in [3], in experiment [4], in [5] and in experiment [9] was “inactive” throughout. For the same compound, the Potency entry in [6], in experiment [7] and in experiment [10] was “inactive” each time.

Take `CCCCN(CCCC)CCC(O)c1cc2c(Cl)cc(Cl)cc2c2cc(C(F)(F)F)ccc12` (stereo not drawn): the Potency entry in experiment [1], in experiment [2], in [4], in experiment [5], in experiment [9] and in experiment [6] was “inactive” throughout. Moreover, in experiment [7], the Potency result is “inactive”. The Potency in [3] is 30.6 µM (active).

With `CN1CCC(=C2c3ccccc3CCc3sccc32)CC1`, the Potency entry in experiment [8], in [5], in [9], in experiment [6] and in experiment [7] was “inactive” throughout. In addition, the Potency in [3] was 12.3 µM (active).

Consider `Nc1nc(N)c(N=O)c(OCC2CCCCC2)n1`, for which the Potency in experiment [2] is 18.7 µM (active); in [3], 15.3 µM (active); in [5], 11.8 µM (active). The Potency result in [6] was “inactive”.

Regarding `O=C(NCC1CCCCN1)c1cc(OCC(F)(F)F)ccc1OCC(F)(F)F` (stereo not drawn), the Potency result in experiment [2], in experiment [4], in experiment [5], in experiment [9], in experiment [6] and in experiment [7] was “inactive” in each case.

For the compound `CCCS(=O)c1ccc2nc(NC(=O)OC)[nH]c2c1` (stereo not drawn), the Potency in experiment [8] is 16800 nM (active); in experiment [3] it was 27.3 µM (active); in experiment [5], 13.3 µM (active) and 18.7 µM (active). In addition, the Potency result in [9] was “inactive”.

On to `CC(=O)O[C@H]1C(=O)[C@@]2(C)C([C@H](OC(=O)c3ccccc3)[C@]3(O)C[C@H](OC(=O)[C@H](O)[C@@H](NC(=O)c4ccccc4)c4ccccc4)C(C)=C1C3(C)C)[C@]1(OC(C)=O)CO[C@@H]1C[C@@H]2O` (stereo partly drawn), for which the Potency in experiment [8] was 1 nM (active); in experiment [3] it was 0.001 µM (active); in experiment [7], 0.0042 µM (active). Also, in [9], the Potency result was “inactive”.

Take `Oc1ccc2ccccc2c1SSc1c(O)ccc2ccccc12`: in experiment [9], the Potency was 23.5 µM (active).

Turning to `O=c1ccc2ccc(O)c(O)c2o1`, the Potency entry in [2], in experiment [5], in experiment [9] and in [6] was “inactive” throughout.
